# Laboratory results published in publication PMC5540273 (PLoS ONE, 2017).
# What was measured:
# Settings in all cases: concentration: 1 μM, replicates: in singlicate; n = 1
# [1] = system: CSNK1A1L
# [2] = system: CSNK1A1
# [3] = system: CSNK1D
# [4] = system: CSNK1E
# [5] = system: CSNK1G1
# [6] = system: CSNK1G2
# [7] = system: CSNK1G3
# [8] = system: CSNK2A1
# [9] = system: CSNK2A2
# [10] = system: T1, CTK
# T1 construct: gene MATK
# [11] = system: DAPK1
# [12] = system: DAPK2
# [13] = system: DAPK3
# [14] = system: T2, DCAMKL1
# T2 construct: gene DCLK1
# [15] = system: T3, DCAMKL2
# T3 construct: gene DCLK2
# [16] = system: T4, DCAMKL3
# T4 construct: gene DCLK3
# [17] = system: DDR1
# [18] = system: DDR2
# [19] = system: T5, DLK
# T5 construct: gene MAP3K12
# [20] = system: T6, DMPK2
# T6 construct: gene CDC42BPG
# 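Note: KINOMEscan kinase panel screen.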
SMILES,%Inh [1],%Inh [2],%Inh [3],%Inh [4],%Inh [5],%Inh [6],%Inh [7],%Inh [8],%Inh [9],%Inh [10],%Inh [11],%Inh [12],%Inh [13],%Inh [14],%Inh [15],%Inh [16],%Inh [17],%Inh [18],%Inh [19],%Inh [20]
COC(=O)Nc1nc2cc(Oc3ccc(NC(=O)Nc4cc(F)ccc4F)cc3)ccc2[nH]1.Cl [GW701424],13%,0%,9%,26%,0%,0%,21%,0%,6%,0%,0%,0%,8%,11%,0%,17%,100%,99.2%,0%,1%
c1ccc(-c2cc(-c3c[nH]nc3-c3ccccn3)ccn2)cc1 [GW576604],0%,0%,38%,15%,0%,1%,3%,0%,15%,0%,8%,0%,22%,0%,23%,12%,0%,24%,26%,0%
Cc1cccc(-c2nc(-c3ccc(S(C)(=O)=O)cc3)sc2-c2ccncc2)c1,9%,18%,16%,36%,0%,20%,0%,0%,14%,0%,4%,0%,0%,0%,0%,0%,0%,9%,0%,53%
c1ccc(-c2n[nH]cc2-c2ccnc3ccccc23)nc1 [GW271431],19%,38%,60%,69%,20%,0%,24%,0%,23%,0%,0%,0%,26%,12%,11%,0%,8%,0%,3%,18%
Cc1c(Cn2c(C)nn3c(=O)cc(N4CCOC(C)C4)nc23)cccc1C(F)(F)F (stereo not drawn) [GSK2344444],0%,0%,0%,0%,0%,0%,18%,12%,9%,2%,2%,0%,0%,0%,0%,21%,14%,0%,0%,0%
COc1ccc(S(=O)(=O)NC2CCN(c3cc(C)nc(Nc4cccc(C#N)c4)n3)CC2)cc1.O=C(O)C(F)(F)F [GSK1653539],0%,0%,19%,54%,12%,0%,30%,0%,4%,0%,0%,0%,23%,0%,0%,34%,0%,9%,0%,0%
Cc1ccc(C(=O)NCC(N)=O)cc1-n1c(C)cc(OCc2ccc(F)cc2F)c(Br)c1=O,26%,25%,19%,0%,22%,10%,8%,0%,0%,0%,0%,0%,15%,3%,17%,19%,15%,3%,0%,0%
O=C(NCCNc1ccnc(Nc2ccc(F)cc2)n1)c1cc2ccccc2s1 [GSK1379874],9%,0%,0%,37%,0%,0%,21%,7%,19%,52%,0%,0%,0%,0%,0%,0%,0%,1%,33%,0%
N#Cc1c(N2CCOCC2)sc(-c2ccn[nH]2)c1-c1ccc(Cl)cc1,0%,17%,0%,15%,0%,0%,10%,34%,14%,3%,3%,0%,0%,7%,11%,0%,15%,6%,19%,2%
